Measured values published in the supplement of paper PMC6555819.

system: VDR:RXRa (NR concentration 270 nM, RXRa partner concentration 90 nM); assay: PBM binding z-score (relative to random genomic background probes); higher = stronger binding; sequences stand for … in GC…GCGATTGACAGCGTAGAATGAAGG
Protocol: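 Protein-binding microarray (Agilent 4x180K custom design, double-stranded 60-nt probes: 5' GC cap, 34-nt variable region, 24-nt constant primer region; full probe sequence given). Purified or IVT nuclear receptor:RXRα heterodimers (3:1 NR:RXRα, mostly 270:90 nM) or homodimers were incubated for 1 h in PBS with 2% milk and no ligand, then detected with Alexa488 antibodies. Fluorescence from o1-orientation probes (~5 replicates averaged) was converted to z-scores against 500 random hg19 background probes. Variable regions are seed direct-repeat (DR0–DR5) sites, all their single-nucleotide variants and half-site ablations.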

Sequence | PBM binding z-score
ATCTCTAGGTAACCAAGTTCAGTGCATGCCGAAC | 4.21
TCAGACTGGTGAAGGTAACTCAGGTACGCAGTCG | 0.31
CAAACTAGGTCTAGAGGTCAAAGTCCGCTTCCCG | 4.93
GATACAGGCTCAGCTAGAGGCCAGAGTATGGAAA | -1.02
GGAGCGAGGGCATTCGAGTTGATAGCATGGCGAT | 3.31
TTTTGTAGATCAACAGGAGGTTAAGAAAGATCGA | 0.859
AATCAAAGTTCATCTAGGTAACGTAAGATATGCT | 5.13
TTATATAGGTAAAGGTGAAAGTCGAACGATATGA | 1.07
CGAACGAGGGCATGAGTCGATAGCAAATGCCGAT | 0.359
AACACAGGGTCATCGTAGGCCAGAGTACGCACAG | 5.15
GCTAGTTGTTCAGTAAAAGGTCACACACCGGTCG | 3.93
ATATATAGGTTAAGGGTCATTCAGGTTGGTTCGC | 6.11
CAAACTTGGTCAAGAGGTCAAAGTCCGCTTCCCG | 5.4
TCTAGTTAGTCACGGAGGTCACACACGACGGGTA | 4.24
CCGACTGGGGCAAAGGTTCCCATACTCAGTACGA | -0.179
CAAACTAGGTCAAGAGGTCGAAGTCCGCTTCCCG | 4.04
CAAACTAGGTCACGAAAGGTCTAAGTCGAATGAC | 3.75
AGAACGTGGGCACGCTGAGTTGATAGCAGAGTAG | -0.467
TCTTGTAGATCAGCAGGTTAGGAAAGCTGGCCAA | 0.153
TGTCTAAGTTCAAAGGTAACGTAAGTATCCACAC | 4.6

Sequence | PBM binding z-score
TCTTGTAGATCAGCGGGTTAAGAAAGCTGGCCAA | 0.539
GCTAGCAGGCCATTTGGGTCGCTCAATGACGGGC | -0.563
CTGACTGGGGCAAAGGTTACCATACTCAGTACGA | 2.07
GCTATTAGTTGAAAGGGCAACTGAATGATTCTCG | 0.488
ATCTCTAGGTAAAAGTTCGGTGAATCCCGAGGAT | 0.449
CGTCCAAGGTCATAGGAGCTCAGTGAAGACAGAT | 4.11
AGTCAAAGTTCATCTAGGTAACGTAAGATATGCT | 4.59
ATATGTAGGTCACATCCGGGTCATTCAGGCTATG | 6.03
CCGACTGGGGCATGGTTACCATAACGCACAGCCA | -0.609
ATCTCTAGGTAAAGTTCAGTCAAAGATCGATAGA | 1.96
AGATGTAGGTTACATCCGGGTCATTCAGGCTATG | 4
GCTAGCAGTCCATTTGGGTCACTCAATGACGGGC | 0.562
TCTCGGAGGACACGAAAGGTCAGAGCCCGACATC | 3.26
TCTTGAAGATCAAGCAGGTTAAGAAAGCCTGAGT | 0.401
TAGCCTAGGTCATTGGCCCAGTATAGTACGCATC | 2.09
ACTAGTTGGTCAGCTGAGGTCACAGACAATTCGG | 4.25
CCTAGCAGGCCAGGGTCACTCATGCATTTCGCTT | 2.14
TCTCGGAGGACACGAAAGGTCATAGCTCGACATC | 4.71
CGAACTAGGTCATCCAGGACAGTGCATACATTGA | 4.69
GCAGACAGGTGAAACGCAGGTAAATCAGGGTGGC | -0.374
